Measured values published in the supplement of paper PMC10849652.
The full data set covers some 7,900 targets. This sample favours those with a hit. About 0.6% of all pairs of compound and target were hits. A number with no mark means an inactive call.

Tests used:
Test in all cases: log2 fold change, soluble protein after heating vs DMSO (PISA); higher = thermal stabilisation; K562 cells, 10 uM, 30 min; active = over 0.2 and 3.5 SD of the protein, either way, in both replicates (recomputed)
IRAK-1-4 Inhibitor I = compound: C1COCCN1CCN2C3=CC=CC=C3N=C2NC(=O)C4=CC(=CC=C4)[N+](=O)[O-] [IRAK-1-4 Inhibitor I]
Method in brief: (§1)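 K562 cells (2×10^6 cells/mL) were treated with 10 μM compound for 30 min, and aliquots were heated for 3 min over 48°C-58°C. Pooled aliquots were extracted in PBS with 0.5% NP-40 at 4°C, and the supernatant after 21,000xg for 90 min was measured by TMTpro 16plex LC-MS/MS with channel sums equalised. Reported thermal stability, relative to control samples and from duplicates, is a log2 fold change.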

ibrutinib = compound: C=CC(=O)N1CCC[C@@H](n2nc(-c3ccc(Oc4ccccc4)cc3)c3c(N)ncnc32)C1 [ibrutinib]
Method in brief: as §1

[1] = compound: CC(=O)c1cnc2ccc(-c3cc(Cl)c(O)c(Cl)c3)nc2c1N[C@H]1CC[C@H](CN(C)C)CC1
Method in brief: as §1

ralimetinib = compound: CC(C)(C)Cn1c(N)nc2ccc(-c3[nH]c(C(C)(C)C)nc3-c3ccc(F)cc3)nc21 [ralimetinib]
Method in brief: as §1

[2] = compound: CC(C)(O)CC(=O)NCCn1ccc2ncnc(Nc3ccc(Oc4cccc(C(F)(F)F)c4)c(Cl)c3)c21
Method in brief: as §1

[3] = compound: CC(C)C1=C2N=C(C=C(N2N=C1)NCC3=CC=CC=C3)NCCCCCCN
Method in brief: as §1

[4] = compound: CC(C)C[C@@H](C=O)NC(=O)[C@H](CC(C)C)NC(=O)[C@H](CC(C)C)NC(=O)OCc1ccccc1
Method in brief: as §1

pinometostat = compound: CC(C)N(C[C@H]1O[C@@H](n2cnc3c(N)ncnc32)[C@H](O)[C@@H]1O)[C@H]1C[C@@H](CCc2nc3cc(C(C)(C)C)ccc3[nH]2)C1 [pinometostat]
Method in brief: as §1

[5] = compound: CC1=C(C(CC(=O)N1)C2=CC=C(C=C2)C(F)(F)F)C(=O)NC3=C(C=C4C(=C3)C=NN4)F
Method in brief: as §1

[6] = compound: CC1=C(C2=C(C=C1)C(=O)C3=CC=CC=C3N2CCCN)C
Method in brief: as §1

[7] = compound: CC1=C(C=C(C=C1)NC(=O)C2=CC(=CC=C2)C(C)(C)C#N)NC3=CC4=C(C=C3)N=CN(C4=O)C
Method in brief: as §1

[8] = compound: CC1=C(C=C(C=C1)NC(=O)C2=CC(=CC=C2)N(C)C)NC(=O)C3=CC=C(C=C3)O
Method in brief: as §1

[9] = compound: CC1=CC=C(C=C1)SC2=C3C=C(SC3=CN=C2)C(=O)N
Method in brief: as §1

[10] = compound: CC1=NC(=CC=C1)C2=C(N=C(N2)C(C)(C)C)C3=CC4=NC=CN=C4C=C3
Method in brief: as §1

Nexturastat A = compound: CCCCN(Cc1ccc(C(=O)NO)cc1)C(=O)Nc1ccccc1 [Nexturastat A]
Method in brief: as §1

vemurafenib = compound: CCCS(=O)(=O)Nc1ccc(F)c(C(=O)c2c[nH]c3ncc(-c4ccc(Cl)cc4)cc23)c1F [vemurafenib]
Method in brief: as §1

[11] = compound: CCCS(=O)(=O)Nc1ccc(F)c(C(=O)c2c[nH]c3ncc(Cl)cc23)c1F
Method in brief: as §1

[12] = compound: CCCc1cc(C)[nH]c(=O)c1CNC(=O)c1cc(-c2ccnc(N3CCN(C)CC3)c2)cc2c1cnn2C(C)C
Method in brief: as §1

givinostat = compound: CCN(CC)Cc1ccc2cc(COC(=O)Nc3ccc(C(=O)NO)cc3)ccc2c1 [givinostat]
Method in brief: as §1

barasertib = compound: CCN(CCCOc1ccc2c(Nc3cc(CC(=O)Nc4cccc(F)c4)[nH]n3)ncnc2c1)CCOP(=O)(O)O [barasertib]
Method in brief: as §1

Sequence of UniProt Q5TFE4 (Q5TFE4 whole entry, looked up): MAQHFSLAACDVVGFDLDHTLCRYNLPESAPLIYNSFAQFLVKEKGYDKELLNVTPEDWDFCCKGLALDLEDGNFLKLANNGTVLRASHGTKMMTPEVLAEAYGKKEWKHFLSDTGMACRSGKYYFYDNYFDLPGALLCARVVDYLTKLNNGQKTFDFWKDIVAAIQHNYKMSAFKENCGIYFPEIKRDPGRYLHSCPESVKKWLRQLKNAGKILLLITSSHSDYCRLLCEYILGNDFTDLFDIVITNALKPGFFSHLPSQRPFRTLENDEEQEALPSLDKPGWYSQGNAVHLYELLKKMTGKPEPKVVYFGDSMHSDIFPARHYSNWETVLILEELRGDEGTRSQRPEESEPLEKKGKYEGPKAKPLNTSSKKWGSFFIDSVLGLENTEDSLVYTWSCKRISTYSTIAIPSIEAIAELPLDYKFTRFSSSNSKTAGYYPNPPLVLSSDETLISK
Sequence of UniProt Q96DE0 (Q96DE0 whole entry, looked up): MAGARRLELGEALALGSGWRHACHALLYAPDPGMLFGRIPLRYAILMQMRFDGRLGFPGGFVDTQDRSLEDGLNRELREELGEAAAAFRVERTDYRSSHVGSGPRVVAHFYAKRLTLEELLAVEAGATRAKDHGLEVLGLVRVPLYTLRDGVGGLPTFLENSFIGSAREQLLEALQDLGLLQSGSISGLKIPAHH
Sequence of UniProt Q8NI08 (Q8NI08 whole entry, looked up): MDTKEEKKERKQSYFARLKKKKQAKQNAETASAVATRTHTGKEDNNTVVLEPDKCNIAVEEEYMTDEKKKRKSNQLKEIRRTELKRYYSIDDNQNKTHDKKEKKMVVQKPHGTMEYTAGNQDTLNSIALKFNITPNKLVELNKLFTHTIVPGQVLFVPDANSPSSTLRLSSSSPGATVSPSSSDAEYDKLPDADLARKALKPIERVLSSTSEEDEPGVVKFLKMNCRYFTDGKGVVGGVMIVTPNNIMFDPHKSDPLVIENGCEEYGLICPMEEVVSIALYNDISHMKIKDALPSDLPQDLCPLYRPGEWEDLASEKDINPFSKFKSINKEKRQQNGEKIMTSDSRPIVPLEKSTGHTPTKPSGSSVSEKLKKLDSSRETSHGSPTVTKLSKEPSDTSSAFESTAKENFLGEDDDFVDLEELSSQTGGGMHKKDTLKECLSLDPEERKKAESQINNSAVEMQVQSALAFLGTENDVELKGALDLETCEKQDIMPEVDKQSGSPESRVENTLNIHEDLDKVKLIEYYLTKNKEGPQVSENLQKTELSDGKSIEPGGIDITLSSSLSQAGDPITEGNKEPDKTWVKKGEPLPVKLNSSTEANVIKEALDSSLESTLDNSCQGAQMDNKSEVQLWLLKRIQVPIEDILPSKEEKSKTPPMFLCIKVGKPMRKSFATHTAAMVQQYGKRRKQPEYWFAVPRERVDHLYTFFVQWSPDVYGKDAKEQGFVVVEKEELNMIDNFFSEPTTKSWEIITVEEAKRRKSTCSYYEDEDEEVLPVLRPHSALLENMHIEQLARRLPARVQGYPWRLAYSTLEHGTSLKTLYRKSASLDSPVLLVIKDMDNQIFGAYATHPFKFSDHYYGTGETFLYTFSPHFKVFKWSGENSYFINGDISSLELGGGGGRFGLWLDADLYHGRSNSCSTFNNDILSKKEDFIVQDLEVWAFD
Sequence of UniProt O43181 (O43181 whole entry, looked up): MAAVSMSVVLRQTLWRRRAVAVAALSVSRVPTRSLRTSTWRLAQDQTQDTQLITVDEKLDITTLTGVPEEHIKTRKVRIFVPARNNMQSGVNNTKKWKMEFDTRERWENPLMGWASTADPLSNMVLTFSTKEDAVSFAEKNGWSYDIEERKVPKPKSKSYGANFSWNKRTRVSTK
Sequence of UniProt O95182 (O95182 whole entry, looked up): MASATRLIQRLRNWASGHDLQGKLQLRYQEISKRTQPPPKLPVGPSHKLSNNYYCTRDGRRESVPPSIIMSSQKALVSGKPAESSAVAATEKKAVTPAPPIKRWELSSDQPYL
Sequence of UniProt Q8N543 (Q8N543 whole entry, looked up): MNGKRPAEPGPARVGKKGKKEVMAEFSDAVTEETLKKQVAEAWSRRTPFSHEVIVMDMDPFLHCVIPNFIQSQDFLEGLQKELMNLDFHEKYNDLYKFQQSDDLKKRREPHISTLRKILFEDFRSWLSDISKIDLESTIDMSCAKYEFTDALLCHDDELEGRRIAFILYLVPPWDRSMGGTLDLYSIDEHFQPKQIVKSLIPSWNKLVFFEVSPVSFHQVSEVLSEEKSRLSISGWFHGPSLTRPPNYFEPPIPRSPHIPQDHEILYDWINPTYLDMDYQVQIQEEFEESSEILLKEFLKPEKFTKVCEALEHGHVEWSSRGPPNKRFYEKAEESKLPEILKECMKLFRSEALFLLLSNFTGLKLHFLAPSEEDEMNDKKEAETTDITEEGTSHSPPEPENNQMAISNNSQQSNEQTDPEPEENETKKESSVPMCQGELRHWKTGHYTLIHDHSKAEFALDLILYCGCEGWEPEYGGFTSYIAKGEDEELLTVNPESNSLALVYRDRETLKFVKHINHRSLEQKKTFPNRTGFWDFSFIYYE
Sequence of UniProt O60313 (O60313 whole entry, looked up): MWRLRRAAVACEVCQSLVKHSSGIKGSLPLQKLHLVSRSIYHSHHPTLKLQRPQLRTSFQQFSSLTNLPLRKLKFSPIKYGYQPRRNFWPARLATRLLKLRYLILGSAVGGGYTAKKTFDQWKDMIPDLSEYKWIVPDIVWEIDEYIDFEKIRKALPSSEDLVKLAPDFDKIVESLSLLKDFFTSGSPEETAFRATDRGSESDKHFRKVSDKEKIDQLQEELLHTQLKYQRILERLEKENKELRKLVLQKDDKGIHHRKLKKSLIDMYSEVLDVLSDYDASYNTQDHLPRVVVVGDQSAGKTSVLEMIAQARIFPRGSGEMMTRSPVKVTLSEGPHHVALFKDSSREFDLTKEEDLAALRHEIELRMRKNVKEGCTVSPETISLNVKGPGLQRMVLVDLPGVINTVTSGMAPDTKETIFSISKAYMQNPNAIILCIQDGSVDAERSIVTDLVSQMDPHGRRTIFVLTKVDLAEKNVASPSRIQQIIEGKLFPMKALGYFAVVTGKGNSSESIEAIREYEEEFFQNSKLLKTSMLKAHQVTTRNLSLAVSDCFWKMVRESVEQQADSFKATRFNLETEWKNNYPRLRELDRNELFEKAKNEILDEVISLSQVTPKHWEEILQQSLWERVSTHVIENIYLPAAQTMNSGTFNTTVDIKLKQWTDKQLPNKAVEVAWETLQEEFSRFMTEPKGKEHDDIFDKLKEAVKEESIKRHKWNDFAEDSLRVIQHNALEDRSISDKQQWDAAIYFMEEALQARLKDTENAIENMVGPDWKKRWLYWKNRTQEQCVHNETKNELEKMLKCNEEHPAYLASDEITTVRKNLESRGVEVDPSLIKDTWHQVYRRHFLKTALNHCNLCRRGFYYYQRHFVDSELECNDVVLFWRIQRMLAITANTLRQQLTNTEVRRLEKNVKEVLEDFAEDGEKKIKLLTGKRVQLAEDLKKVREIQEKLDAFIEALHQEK

Target | log2 fold change (IRAK-1-4 Inhibitor I) | log2 fold change (ibrutinib) | log2 fold change [1] | log2 fold change (ralimetinib) | log2 fold change [2] | log2 fold change [3] | log2 fold change [4] | log2 fold change (pinometostat) | log2 fold change [5] | log2 fold change [6] | log2 fold change [7] | log2 fold change [8] | log2 fold change [9] | log2 fold change [10] | log2 fold change (Nexturastat A) | log2 fold change (vemurafenib) | log2 fold change [11] | log2 fold change [12] | log2 fold change (givinostat) | log2 fold change (barasertib)
NT5DC1 (UniProt Q5TFE4) | 0.049 | 0.021 | -0.039 | -0.054 | -0.019 | 0.02 | -0.011 | -0.024 | -0.001 | -0.022 | 0.149 | -0.018 | -0.019 | 0.021 | -0.068 | -0.001 | -0.016 | -0.003 | 0.004 | -0.039
NDUFS4 (UniProt O43181) | 0.076 | 0.029 | 0.062 | 0.015 | 0.022 | 0.007 | 0.274 (active) | 0.013 | 0.046 | -0.193 | 0.03 | 0.024 | -0.069 | -0.033 | 0.032 | -0.061 | -0.06 | -0.033 | -0.083 | -0.062
NCOA7 (UniProt Q8NI08) | 0.017 | -0.056 | -0.075 | 0.052 | -0.005 | -0.088 | 0.072 | 0.019 | -0.033 | -0.009 | 0.068 | -0.045 | 0.015 | 0.016 | 0.012 | 0.008 | -0.005 | 0.024 | 0.045 | 0.009
NDUFA7 (UniProt O95182) | 0.169 | 0.024 | -0.014 | -0.017 | -0.192 | -0.063 | 0.158 | 0.074 | 0.038 | 0.033 | -0.013 | 0 | -0.007 | -0.021 | -0.035 | -0.045 | 0.019 | -0.079 | -0.024 | -0.011
NUDT16 (UniProt Q96DE0) | 0.049 | 0.03 | 0.022 | -0.039 | 0.005 | 0.066 | -0.001 | -0.001 | 0.017 | 0.004 | -0.031 | -0.005 | -0.008 | -0.03 | -0.003 | 0.163 | 0.019 | -0.041 | -0.006 | 0.028
MRPS10 (UniProt P82664) | -0.024 | 0.02 | -0.065 | -0.031 | 0.01 | -0.027 | 0.066 | 0.045 | 0.041 | -0.28 | 0.018 | 0 | 0 | -0.03 | 0.097 | -0.002 | 0.006 | -0.046 | 0.063 | -0.051
OGFOD1 (UniProt Q8N543) | 0.07 | -0.036 | 0.009 | -0.05 | -0.023 | -0.018 | 0.035 | -0.011 | -0.028 | 0.036 | -0.013 | -0.01 | 0.013 | 0.033 | -0.061 | -0.01 | -0.006 | 0.006 | -0.112 | 0.009
OPA1 isoform 2 (UniProt O60313) | -0.008 | -0.009 | -0.05 | 0.043 | -0.201 | -0.375 (active) | 0.004 | 0.03 | -0.006 | 0.1 | 0.01 | -0.064 | 0.027 | -0.003 | -0.018 | -0.001 | 0.095 | -0.002 | 0.052 | 0.045
